{"source": "PubChem BioAssay AID2314", "about": "(National Center for Advancing Translational Sciences (NCATS), 2010)", "note": "Hit rate of the full screen: of about 300,000 compounds, about 37,000 (12%) were called active. Rule as the data show it: active = max response mostly above about 13% (no sharp cut-off); inactive = mostly below about 14%. For the sample, actives were picked, then their nearest neighbours and some compounds at random."}
{"assay": "Cycloheximide Counterscreen for Small Molecule Inhibitors of Shiga Toxin; also: read at 38.3 µM for the half of the compounds with a filed dose; 0% is about no effect", "details": "cell reporter, cycloheximide protein synthesis inhibition counterscreen; active compounds read high"}
{"compound": "COc1ccc(S(=O)(=O)N2CCOCC2)cc1C(=O)Nc1nc2ccccc2s1", "max response": "8.09% (inactive)"}
{"compound": "O=C(c1cc(Cl)cc(Cl)c1)N1CCC(=O)N(C(COCc2ccccc2)Cc2ccccc2)CC1", "note": "(stereo not given)", "max response": "-1.19% (inactive)"}
{"compound": "COc1cc2ccccc2cc1C(=O)Nc1ccc(S(=O)(=O)Nc2cc(C)on2)cc1", "max response": "-2.65% (inactive)"}
{"compound": "COc1ccc(C(=O)N/N=C(\\C)CC(=O)Nc2ccc(Cl)cn2)cc1", "max response": "28.3% (active)"}
{"compound": "Cc1cc(O)c(NC(=O)c2ccc(C)c([N+](=O)[O-])c2)cc1C", "max response": "40.4% (active)"}
{"compound": "CCCCC(CC)C(=O)Nc1ccc(Cl)cn1", "note": "(stereo not given)", "max response": "-1.66% (inactive)"}
{"compound": "Cc1cccc(NC(=O)N(Cc2cc3cc(C)cc(C)c3[nH]c2=O)CC2COCCO2)c1", "note": "(stereo not given)", "max response": "-3.44% (inactive)"}
{"compound": "COc1cccc(-n2c(=S)sc3c(=O)n(-c4ccccc4C)c(SCC(=O)O)nc32)c1", "max response": "-1.2% (inactive)"}
{"compound": "O=C(CCN1C(=O)[C@@H]2Cc3ccccc3CN2C1=O)NCc1ccccc1", "max response": "-3.78% (inactive)"}
{"compound": "O=C(CSCc1ccc(Cl)cc1)N1CCCCC1", "max response": "44.9% (active)"}
{"compound": "CC1CCN(C2=NC(=O)/C(=C/c3cn[nH]c3-c3ccccc3)S2)CC1", "max response": "20.1% (inactive)"}
{"compound": "CC(C)(C)C(=O)/C(C#N)=C/c1ccc(O)cc1", "max response": "8.63% (inactive)"}
{"compound": "CCCc1nc(NCc2ccc3c(c2)OCO3)c2nnn(Cc3ccccc3Cl)c2n1", "max response": "-2.15% (inactive)"}
{"compound": "O=C(NCc1ccccc1)C(c1ccco1)N(C(=O)c1csnn1)c1ccccc1F", "note": "(stereo not given)", "max response": "-6.55% (inactive)"}
{"compound": "O=C1CSC(=S)N1c1ccc(Cl)c(Cl)c1", "max response": "3.61% (inactive)"}
{"compound": "CC1CCCCC1NC(=O)CCS(=O)(=O)c1ccc2c(c1)NC(=O)CO2", "note": "(stereo not given)", "max response": "-2.74% (inactive)"}
{"compound": "O=[N+]([O-])c1ccccc1/C=C/CN1CCC(O)CC1", "max response": "0.466% (inactive)"}
{"compound": "CC(C)NS(=O)(=O)c1ccc(OCC(=O)Nc2ccc3c(c2)OCCO3)cc1", "max response": "2.4% (inactive)"}
{"compound": "COc1ccc(C2CC(O)(c3ccccc3)Oc3cc(C)cc(C)c32)cc1", "note": "(stereo not given)", "max response": "15.7% (inactive)"}
{"compound": "Cc1ccc(C)c(NC(=O)C2Cc3ccccc3CN2C(=O)OCc2ccccc2)c1", "note": "(stereo not given)", "max response": "-3.28% (inactive)"}
{"compound": "CC(=O)Nc1nc(C)c(-c2csc(Nc3ccc(S(N)(=O)=O)cc3)n2)s1", "max response": "-0.544% (inactive)"}
{"compound": "CC(=O)c1ccc(OCC(O)CN2CCN(S(=O)(=O)c3cccc(Br)c3)CC2)cc1", "note": "(stereo not given)", "max response": "-0.615% (inactive)"}
{"compound": "Nc1cc(N2CCCCCC2)c2nonc2c1[N+](=O)[O-]", "max response": "-1.67% (inactive)"}
{"compound": "Cn1c(SCC(=O)c2cccs2)nnc1-c1ccco1", "max response": "29.8% (active)"}
{"compound": "Cn1c(=O)c2c(nc(N/N=C/c3cccs3)n2Cc2ccc(Br)cc2)n(C)c1=O", "max response": "10.1% (inactive)"}
{"compound": "COc1ccc(/C=C/C2=CC(C)(C)NC(=S)N2)c(OC)c1", "max response": "5.95% (inactive)"}
{"compound": "CCC(=O)N1c2ccccc2NC2=C(C(=O)CCC2)C1c1ccco1", "note": "(stereo not given)", "max response": "-5.4% (inactive)"}
{"compound": "Cn1c(N)c(C(=O)COC(=O)C23CC4CC(CC(C4)C2)C3)c(=O)n(C)c1=O", "max response": "-2.04% (inactive)"}
{"compound": "COc1cccc(OC)c1C(=O)Nc1ccc2c(c1)n(C)c(=O)n2C", "max response": "-0.414% (inactive)"}
{"compound": "COCCN(Cc1cc2cc3c(cc2nc1Cl)OCO3)C(=O)c1cccc(C)c1", "max response": "5.64% (inactive)"}
{"compound": "O=C(c1ccc(S(=O)(=O)c2ccccc2)cc1)N1CCCCCC1", "max response": "-1.02% (inactive)"}
{"compound": "CCOc1cc(/C=C(\\C#N)c2nc(-c3cccs3)c(NC(C)=O)s2)ccc1O", "max response": "1.82% (inactive)"}
{"compound": "O=C1C2C3C=CC(C4CC34)C2C(=O)N1/N=C/c1ccc(-c2ccccc2[N+](=O)[O-])o1", "note": "(stereo not given)", "max response": "13.3% (active)"}
{"compound": "Cc1ccc(CSc2nnc(-c3cnccn3)n2C)cc1", "max response": "10.9% (active)"}
{"compound": "N#CCc1ccc(NC(=O)c2ccccc2C(=O)Nc2ccc(CC#N)cc2)cc1", "max response": "21.8% (active)"}
{"compound": "O=C(COc1cccc(-n2cnnn2)c1)NCCC1=CCCCC1", "max response": "0.68% (inactive)"}
{"compound": "COc1cc(S(=O)(=O)Nc2ncn[nH]2)ccc1Cl", "max response": "-1.79% (inactive)"}
{"compound": "CC(=O)c1c(C)oc2ccc(NS(=O)(=O)c3ccccc3)cc12", "max response": "-4.79% (inactive)"}
{"compound": "Cc1cc(Br)ccc1NC(=S)NC1CCCC1", "max response": "30.4% (active)"}
{"compound": "CC(=C1C(=O)c2ccccc2C1=O)N1CCN(c2ccccn2)CC1", "max response": "4.62% (inactive)"}
{"compound": "O=C(/C=N/O)Nc1ccccc1", "max response": "-2.41% (inactive)"}
{"compound": "C(=N\\n1cnnc1)/c1cccnc1", "max response": "0.339% (inactive)"}
{"compound": "COc1ccc(C(=O)NC2(C(F)(F)F)NC(=O)N(CCCc3ccccc3)C2=O)c(OC)c1OC", "note": "(stereo not given)", "max response": "10.5% (inactive)"}
{"compound": "COc1ccc(C)cc1NC(=O)CN(C)S(=O)(=O)c1ccc2c(c1)n(C)c(=O)c(=O)n2C", "max response": "0.886% (inactive)"}
{"compound": "COc1ccc(OCC(=O)NNC(=O)c2cccc(C)c2)cc1", "max response": "-1.89% (inactive)"}
{"compound": "CC1CCN(C(=O)C2CCN(S(=O)(=O)N3CCC4(CC3)OCCO4)CC2)CC1", "max response": "5.25% (inactive)"}
{"compound": "O=C(c1cccc([N+](=O)[O-])c1)N1CCN(Cc2ccccc2)CC1", "max response": "-6.89% (inactive)"}
{"compound": "CC(=O)Nc1cccc(NC(=O)c2c(-c3ccccc3)noc2C)c1", "max response": "-1.94% (inactive)"}
{"compound": "O=C(Cc1c(F)cccc1Cl)Nc1ccc(-n2cnnn2)cc1", "max response": "8.09% (inactive)"}
{"compound": "O=C1COc2ccc(S(=O)(=O)Nc3ccc(OC(F)(F)F)cc3)cc2N1", "max response": "-6.66% (inactive)"}
{"compound": "Cc1cccc(-n2c(SCC(=O)Nc3cccc(S(=O)(=O)NC4=NCCCCC4)c3)nc3ccccc3c2=O)c1C", "max response": "-4.44% (inactive)"}
{"compound": "COc1ccc(NC(=O)C2C3CCC(O3)C2C(=O)O)cc1OC", "note": "(stereo not given)", "max response": "-2.93% (inactive)"}
{"compound": "Cc1ccc(CN2C(=O)N/C(=C/c3cc(C)n(-c4ccccn4)c3C)C2=O)cc1", "max response": "33.6% (active)"}
{"compound": "CCOc1ccc2cc(C#N)c(SCC(=O)OC)nc2c1", "max response": "26.6% (active)"}
{"compound": "CNC(=O)n1ccc(C(=O)N2CCCCC2)n1", "max response": "1.48% (inactive)"}
{"compound": "O=S(=O)(Nc1ccccc1Cl)c1cccc2nsnc12", "max response": "1.19% (inactive)"}
{"compound": "Cc1ccc2[nH]c(C(=O)O)c(NC(=O)c3ccccc3[N+](=O)[O-])c2c1", "max response": "-2.43% (inactive)"}
{"compound": "COc1cccc2sc(N(CCCN(C)C)C(=O)CCS(=O)(=O)c3ccccc3)nc12", "max response": "11.6% (inactive)"}
{"compound": "O=C(Nc1ccncc1)c1ccccc1[N+](=O)[O-]", "max response": "-7.9% (inactive)"}
{"compound": "CSc1ccccc1NC(=O)c1cc(C2CC2)on1", "max response": "37.7% (active)"}
{"compound": "Cc1cccc(NC(=O)c2ccccc2NC(=O)C(C)(C)C)n1", "max response": "-4.22% (inactive)"}
{"compound": "Cc1ccc(/C=N/NC(=O)c2sccc2OCc2ccc(F)cc2)cc1", "max response": "16.2% (active)"}
{"compound": "O=C(CO/N=C/c1ccccc1O)NNC(=O)c1ccccc1Cl", "max response": "-2.64% (inactive)"}
{"compound": "O=C(Nc1ccc([N+](=O)[O-])cc1)OCCc1ccccn1", "max response": "19% (active)"}
{"compound": "O=C1/C(=C/c2cccs2)SC(=S)N1C1CCS(=O)(=O)C1", "note": "(stereo not given)", "max response": "-0.776% (inactive)"}
{"compound": "COCCOC(=O)C1=C(C)NC(=O)NC1c1cc2c(cc1Br)OCO2", "note": "(stereo not given)", "max response": "-5.73% (inactive)"}
{"compound": "O=C1N=C(N2CCc3ccccc3C2)S/C1=C\\c1ccc(O)cc1", "max response": "10.4% (inactive)"}
{"compound": "O=C(CNC(=O)Cc1ccccc1)N=Nc1c(O)[nH]c2ccc(Br)cc12", "max response": "-2.22% (inactive)"}
{"compound": "CC1(C)CC(=O)C(C2c3ccccc3S(=O)(=O)c3ccccc32)C(=O)C1", "max response": "7.14% (inactive)"}
{"compound": "CC1CN(S(=O)(=O)c2ccccc2)C(C)CN1S(=O)(=O)c1ccccc1", "note": "(stereo not given)", "max response": "-3.63% (inactive)"}
{"compound": "CC(/C=N/NC(=O)c1cc(-c2ccc3ccccc3c2)n[nH]1)=C\\c1ccco1", "max response": "22.2% (active)"}
{"compound": "Cc1ccc(S(=O)(=O)N(Cc2ccccc2)c2ccccn2)cc1[N+](=O)[O-]", "max response": "2.38% (inactive)"}
{"compound": "Cn1nccc1C(=O)NC1CCCc2c1cnn2-c1ccccc1F", "note": "(stereo not given)", "max response": "-0.344% (inactive)"}
{"compound": "CCCCOc1ccc(CSC(=N)N)cc1[N+](=O)[O-]", "max response": "-3.27% (inactive)"}
{"compound": "O=C(NC1CCN(Cc2ccccc2)CC1)c1ccccc1F", "max response": "-5.27% (inactive)"}
{"compound": "CCN(CC(=O)Nc1ccc2c(c1)OCO2)S(=O)(=O)c1ccccc1", "max response": "-0.651% (inactive)"}
{"compound": "COc1ccc(S(=O)(=O)NCC(=O)NCc2cc(=O)n(C)c(=O)n2C)cc1F", "max response": "-6.78% (inactive)"}
{"compound": "COC(=O)c1c(NC(C)=O)sc(C(=O)Nc2ccccc2OC)c1C", "max response": "-2% (inactive)"}
{"compound": "Cc1c(C(=O)N2CCOCC2)[nH]c2ccc(OCc3ccccc3)cc12", "max response": "0.995% (inactive)"}
{"compound": "COC(=O)c1ccc(NCC(=O)c2ccccc2)cc1", "max response": "29.7% (active)"}
{"compound": "O=C(/C=C/c1ccccc1[N+](=O)[O-])NCC1CCCO1", "note": "(stereo not given)", "max response": "10.2% (inactive)"}
{"compound": "N#Cc1nc(COc2ccc(-c3ccccc3)cc2)oc1NCc1cccnc1", "max response": "9.29% (inactive)"}
{"compound": "Cn1cccc1-c1nc2ccccc2n1C", "max response": "18% (active)"}
{"compound": "O=C(Cc1ccccc1)Nc1c(C(=O)N2CCCCCC2)cnn1-c1ccccc1", "max response": "-1.98% (inactive)"}
{"compound": "COc1ccccc1C(=O)NC(=S)Nc1ccccc1N1CCCCC1", "max response": "18.9% (active)"}
{"compound": "O=C(NNS(=O)(=O)c1ccccc1C(F)(F)F)c1cc2ncc(C(F)(F)F)cc2s1", "max response": "-2.52% (inactive)"}
{"compound": "S=C(Nc1cccc(Cl)c1)Nc1ccc2cn[nH]c2c1", "max response": "24.8% (active)"}
{"compound": "C=CCn1c(CNS(=O)(=O)c2ccc(Br)cc2)nnc1SC", "max response": "-1.32% (inactive)"}
{"compound": "C=CCNC(=O)c1csc(-c2ccccc2)n1", "max response": "28.5% (active)"}
{"compound": "CCN(CC)CCNC(=O)c1sc2ncn(CC(=O)Nc3ccc(C)c(Cl)c3)c(=O)c2c1C", "max response": "-6.12% (inactive)"}
{"compound": "O=C(CSc1nc(O)c(Cc2ccccc2)c(=O)[nH]1)Nc1nc2c(s1)CCCC2", "max response": "28% (active)"}
{"compound": "COc1ccc(NC(=S)N2N=CCC2c2ccccc2)cc1", "note": "(stereo not given)", "max response": "36.2% (active)"}
{"compound": "O=C(c1cccc([N+](=O)[O-])c1)N1CCN(C(=O)c2ccco2)CC1", "max response": "-0.729% (inactive)"}
{"compound": "CC(=O)c1ccc2c(c1)OCCOCCOc1ccc(C(C)=O)cc1OCCOCCO2", "max response": "0.857% (inactive)"}
{"compound": "COC(=O)c1ccc(OC(=O)c2cnccn2)cc1", "max response": "-7.13% (inactive)"}
